Source: PubChem BioAssay AID602262 (National Center for Advancing Translational Sciences (NCATS), 2012)
Calls of active or inactive are those of the source. The call rests on the fitted dose curve; in most records, active means well fitted curve in the direction sought with a large enough effect; inactive means no such curve, though single readings can be large or run the other way.

Test: qHTS Assay for Agonists of the Relaxin Receptor RXFP1: V1B SAR
Details: HEK293 V1B cells, cAMP TR-FRET, 30 min; series mostly up to 78.1 µM
Source text: The relaxin hormone is involved in the variety of biological functions in normal tissues and diseases. The role of relaxin is well-established in female reproduction and parturition, mammary gland and endometrial development, maintenance of myometrial quiescence during pregnancy. Relaxin signaling through its G protein-coupled receptor (GPCR) RXFP1 results in ECM remodeling through regulation of collagen deposition, cell invasiveness, proliferation and overall tissue homeostasis. […] Recombinant human relaxin (rhRlx) is currently being tested in clinical trials as a protective agent in congestive heart failure, in treating severe preeclampsia, and as an anti-fibrotic agent in systemic sclerosis. Upon relaxin binding RXFP1 activation leads to the activation of adenylate cyclase (AC) via Gs. cAMP will activate PKA, which phosphorylates many signaling proteins. Thus, detection of cAMP increase is an easy and reliable indication of relaxin receptor activation. To screen for agonists of the relaxin receptor, a HEK293T cell line stably transfected with RXFP1 was used. RXFP1 activation was assayed by changes in cAMP levels as detected with a time-resolved fluorescence energy transfer (TR-FRET) cAMP detection kit. This assay measures activation of a cell expressing V1B, another GPCR targeted by relaxin, to determine the selectivity of compounds for RXFP1. NIH Chemical Genomics Center [NCGC] NIH Molecular Libraries Probe Production Centers Network [MLPCN] MLPCN Grant: R03 MH085705-01A1 Assay Submitter (PI): Alexander Agoulnik
This is a cell-based assay for cAMP second messenger response to screen for agonists of the RXFP2 receptor. The assay was conducted in the presence of a PDE4 inhibitor (Ro 20174). The cells were lysed and the cAMP levels were measured with a TR-FRET cAMP kit. Presence of cAMP in the cell lysate disrupts binding between the cryptate-labeled anti-cAMP and d2-labeled cAMP pair, leading to a decrease in the TR-FRET signal. Data were normalized to the controls for basal activity (buffer only) and 100% activity (29 nM porcine relaxin). The EC50 values were determined from concentration-response data modeled with the standard Hill equation 1536-well assay protocol for the HEK293 V1B cAMP assay: (1) Add 3 ul HEK293 RXFP2 cell culture. 2000 cells/well in DMEM/F12, 10% FBS, 1x Pen/Strep (dispensed offline with MultiDrop Combi). (2) Incubate 16-24 hr at 37C, 5% CO2. (3) Add 1 ul 400uM Ro20174 in DPBS, 0.05% BSA, 0.005% Tween 20. (3) Add 23 nl compounds in DMSO solution. Final concentration was 0.5 - 58 uM. (4) Incubate 30 min at 37C, 5% CO2. (5) Add 1 ul cAMP-d2 in lysis buffer (HTRF cAMP HiRange kit, CisBio). (6) Add 1 ul anti-cAMP antibody-cryptate in lysis buffer (HTRF cAMP HiRange kit, CisBio). (7) Incubate 30 min at room temperature. (6) Detect the assay plate in a ViewLux plate reader (PerkinElmer) with Ex=320 nm, Em1=615 nm and Em2=665 nm. Keywords: relaxin, RXFP1, RXFP2, G-protein coupled receptor, cAMP, agonist, high throughput screening, MLSMR, MLSCN, NIH Roadmap, qHTS and NCGC

outcome, inactive:
O=C(Nc1ccccc1)c1ccccc1NC(=O)C1CCCCC1
O=C(Nc1cccc(C(F)(F)F)c1)c1ccccc1NC(=O)C1CCCCC1
Cc1ccccc1NC(=O)c1ccccc1NC(=O)C1CCCCC1
O=C(Nc1cccc(SC(F)(F)F)c1)c1ccccc1NC(=O)C1CCCCC1
COCCOc1ccccc1C(=O)Nc1ccccc1C(=O)Nc1cccc(C(F)(F)F)c1
COc1ccccc1C(=O)Nc1cccc(C(=O)Nc2cccc(C(F)(F)F)c2)c1
O=C(Nc1cccc(C(F)(F)F)c1)c1ccccc1NC(=O)C1CCC1
COc1cccc(NC(=O)c2ccccc2NC(=O)C2CCCCC2)c1
O=C(Nc1cccc(S(=O)(=O)C(F)(F)F)c1)c1ccccc1NC(=O)C1CCCCC1
COc1ccccc1C(=O)N(C)c1ccccc1C(=O)N(C)c1cccc(C(F)(F)F)c1
CCOc1ccccc1C(=O)Nc1cnccc1C(=O)Nc1cccc(S(=O)(=O)C(F)(F)F)c1
O=C(Nc1cccc(Cl)c1)c1ccccc1NC(=O)C1CCCCC1
CCOc1ccccc1C(=O)NCCC(=O)Nc1cccc(S(=O)(=O)C(F)(F)F)c1
CCCOc1ccccc1C(=O)Nc1ccccc1C(=O)Nc1cccc(S(=O)(=O)C(F)(F)F)c1
CCCCC(=O)Nc1ccccc1C(=O)Nc1cccc(C(F)(F)F)c1
O=C(Nc1cccc(-c2cccc(C(F)(F)F)c2)c1)c1ccccc1NC(=O)C1CCCCC1
CN(C)CCOc1ccccc1C(=O)Nc1ccccc1C(=O)Nc1cccc(C(F)(F)F)c1
COCCNc1ccccc1C(=O)Nc1cccc(C(F)(F)F)c1
CC(C)Oc1ccccc1C(=O)Nc1ccccc1C(=O)Nc1cccc(S(=O)(=O)C(F)(F)F)c1
COCCOc1ccccc1C(=O)Nc1cccc(C(F)(F)F)c1
COc1ccccc1C(=O)Nc1ccccc1C(=O)Nc1cccc(C(F)(F)F)c1
O=C(Nc1cccc(S(=O)(=O)C(F)(F)F)c1)c1ccccc1NC(=O)c1ccccc1OCC(F)(F)F
COc1ccccc1C(=O)N(C)c1ccccc1C(=O)Nc1cccc(C(F)(F)F)c1
COc1ccccc1C(=O)Nc1ccccc1C(=O)Nc1cccc(S(=O)(=O)C(F)(F)F)c1
O=C(Nc1cccc(Br)c1)c1ccccc1NC(=O)C1CCCCC1
CCOc1ccccc1C(=O)Nc1ccccc1CNc1cccc(S(=O)(=O)C(F)(F)F)c1
